# Rows were chosen to be rich in hits. Some 0.13% of all compounds tested hit in one or more screens of this group.
# GFP derepression: qHTS Assay for Epigenetic Modulators | mouse C127i GFP locus derepression, cytometry, 30 h | 0.09% of 68,000 active | Potency, µM (titrated, usually from 46.1 µM), inactives show top-dose GFP derepression (activation); note: % of control where 0% means no effect
#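 Derepression screen: silenced CMV-GFP reporter in murine C127i cells, 30 h compound incubation at 37 C, washed cells imaged by laser-scanning cytometer to enumerate GFP-expressing objects of 20 to 120 um.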
# UbGFP stabilizer: Ubiquitin-GFP Assay; Ubiquitin-GFP reporter cells, proteasome inhibition, GFP fluorescence; response scale: untreated = 0%, 10 µM MG-132 = 100%; Potency, µM (top dose mostly 45.9 µM), inactives show at the top dose activation (GFP accumulation), most hits filed as activators; 67,000 tested, under 10 active; active = well fitted activation curve with a large enough effect, not every such curve was filed as active; inconclusive = small, poorly fitted or top-dose-only effect, or another doubt; inactive = no such curve, though single readings can be large or run the other way; note: potency is the fitted concentration of half-maximal effect
#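 GFP accumulation read-out: laser plate cytometry counting ubiquitin(G76V)-GFP-expressing U2OS cells after 4 hr compound exposure at 37 °C. Titrations spanned 46 uM to 2.9 nM; 0% = basal, 100% = 10 uM MG-132; concentration-response curves fitted.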
# HBB splice mod: qHTS Assay for Modulators of Hemoglobin Beta Chain Splicing | Potency, µM (titrated, usually from 46.1 µM), inactives show top-dose activation, usual class: activators | AID 925, 2007 | HBB splicing reporter cell assay, activation; EGFP reporter with mutant IVS2-654 intron; response scale: normalised to 500 nM splice-correcting PNA | 0.06% of 65,000 active; note: potency is the fitted concentration of half-maximal effect; 0% is about no effect
#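 Compounds were applied for 2 days to HeLa EGFP-654 cells, 500/well in Optimem with 2% FCS. The reporter's EGFP is disrupted by mis-splicing of beta-globin intron IVS2-654. Readout: summed well GFP fluorescence from 488 nm laser scanning; reference was 500 nM antisense […] 654 PNA.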
# * = called active by the depositor; ? = inconclusive; . = no result shown; ! = not active in a repeat; [ ] = remark or other dose. Unless noted, calls come from the whole dose curve; as a rule, active = well fitted curve in the direction sought with a large enough effect; inconclusive = small, poorly fitted or top-dose-only effect, or another doubt; inactive = no such curve, though single readings can be large; an effect the other way counts as inactive or inconclusive.
SMILES,GFP derepression,UbGFP stabilizer,HBB splice mod
CC1(C)[C@@H](O)CC[C@@]2(C)[C@H]1CC[C@]1(C)[C@H]2C(=O)C=C2[C@@H]3C[C@@](C)(C(=O)O)CC[C@]3(C)CC[C@@]21C,2.3%[9.22 µM],-2.1%,.
Cc1csc(NC(=O)c2sc3nc(-c4cccs4)ccc3c2N)n1,17.6%,0.0%,15.8µM*
COc1ccc(Nc2ncc3nc(-c4cccs4)c(=O)n(Cc4cccc(OC)c4)c3n2)cc1,?,2.6%,?
CCN1C(=S)SC(=O)C1=C1C=C(C)N(Cc2ccco2)C(C)=C1,8.3%,-7.9%,12.6µM*
c1ccc(/N=C2\N=C(Nc3ccccn3)c3ccccc32)nc1,12.6µM*,-2.0%,-0.4%[57.5 µM]
Cc1ccc(NC(=O)c2ccccc2C(=O)O)cc1C,-2.2%[9.22 µM],-5.3%[9.17 µM],4.6%[9.22 µM]
CN1CCN(c2ncc3nc(-c4cccs4)c(=O)n(Cc4ccc(F)cc4)c3n2)CC1,3.98µM*,?,?
O=C(/C=C\c1ccc(O)c(O)c1)O[C@H]1C[C@@](O)(C(=O)O)C[C@H](O)[C@@H]1O,-2.2%[9.22 µM],-3.9%,.
N[C@@H](Cc1c[nH]c2ccccc12)C(=O)NCC(=O)O,-2.3%[9.22 µM],-5.1%,.
COc1ccc(CNc2nc3c(c(=O)n(Cc4ccc(F)cc4)c(=O)n3C)n2C)cc1,-2.2%,-3.5%,-1.9%[57.5 µM]
O=C(CN(c1ccc(F)cc1)S(=O)(=O)c1ccccc1)NCc1ccco1,-1.7%,2.0%,.
CCOC(=O)C1CCN(Cc2ccc(O)c3ncccc23)CC1,?,0.1%,.
CC[C@@H]1OC(=O)[C@@H](C)[C@H](O[C@@H]2C[C@@](C)(OC)[C@@H](O)[C@H](C)O2)[C@H](C)[C@H](O[C@@H]2O[C@@H](C)C[C@@H](N(C)C)[C@H]2O)[C@@](C)(O)C[C@H](C)C(=O)[C@@H](C)[C@H](O)[C@@]1(C)O,-4.7%[9.22 µM],2.6%,.
CSC(N)=NCCC[C@@H](N)C(=O)O,-3.5%,-1.8%,2.7%
Nc1nc(Sc2ccc([N+](=O)[O-])c3nonc23)c2[nH]cnc2n1,?,-7.7%[9.17 µM],3.16µM*
CN1C[C@H](C(=O)N[C@]2(C)O[C@@]3(O)[C@H]4CCCN4C(=O)[C@@H](Cc4ccccc4)N3C2=O)C[C@H]2c3cccc4[nH]cc(c34)C[C@@H]21,7.0%[9.22 µM],1.1%,.
COc1ccc(C(=O)Nc2nc(-c3cccs3)cs2)cc1,2.2%,-1.0%,-0.3%
C[C@H](O)[C@H](O)[C@@H](O)c1cnc2nc(N)[nH]c(=O)c2n1,4.6%[9.22 µM],3.3%,.
Cc1cc(C)n(-c2nc(NC(C)(C)C)nc(NC(C)(C)C)n2)n1,12.6µM*,0.5%,-0.7%[9.22 µM]
CN(C)C=C1C(=O)c2ccccc2C1=O,4.9%[20.6 µM],.,.
N#CC(C(=O)NCc1ccccc1)c1nc2ccccc2nc1N1CCCC1 (configuration not stated),?,12.4%,10µM*
CCN(CC)c1ccc2c(c1)oc(=O)c1c(Cl)cc(=O)oc12,?,2.8%,0.1%
CCOc1ccc(-n2c3nc4ccccc4nc3c3c(=O)n(Cc4ccco4)cnc32)cc1,8.9%[20.6 µM],.,.
N[C@@H](C(=O)O)[C@@H]1C[C@H]1C(=O)O,-1.1%,0.0%,0.3%
C[C@@H]1C[C@@]2(C)Oc3ccccc3[C@H]3OC[C@]1(COC(=O)Nc1ccccc1)[C@@H](C)[C@@H]32,-2.3%[9.22 µM],-3.9%,.
SMILES,GFP derepression,UbGFP stabilizer,HBB splice mod
COc1ccc(C2C(C#N)=C(N)N3C(=C2C#N)Sc2ccccc23)cc1 (configuration not stated),12.6µM*,15.1%,27.6%
COc1ccc(CCN2CCC(Nc3nc4ccccc4n3Cc3ccc(F)cc3)CC2)cc1,10µM*!,2.1%[20.5 µM],0.4%[20.6 µM]
O=C(Nc1cccc2cccnc12)c1ccc(Br)o1,0.0%,3.3%,-1.0%
COc1ccc(OC)c(S(=O)(=O)n2ccnc2)c1,.,-4.4%,-0.4%
COc1ccc(-c2coc3ccc(O[C@@H]4O[C@@H](COC(C)=O)[C@@H](OC(C)=O)[C@@H](OC(C)=O)[C@H]4OC(C)=O)cc3c2=O)cc1,-0.2%[9.22 µM],10.4%,.
O=c1cc(-c2ccc(O)c(O)c2)oc2cc(O[C@@H]3O[C@@H](CO)[C@@H](O)[C@@H](O)[C@H]3O)cc(O)c12,-4.6%[9.22 µM],5.1%,.
N=c1oc2c3c4c(cc2cc1C(=O)Nc1ccccc1)CCCN4CCC3,6.7%,?,3.16µM*
COc1cccc2c1C(=O)c1c(O)c3c(c(O)c1C2=O)C[C@](O)(C(C)=O)C[C@H]3O[C@@H]1C[C@H](N)[C@H](O)[C@H](C)O1,-0.7%[20.6 µM],1.1%[20.5 µM],-1.0%[20.6 µM]
N#CC(C(=O)NCCc1ccccc1)c1nc2ccccc2nc1N1CCCCC1 (configuration not stated),-1.3%,-3.7%,-0.3%
O=C(CC(=O)Nc1ccccn1)Nc1ccccn1,1.2%,2.3%,.
S=C(Nc1ccccc1)Nc1nccs1,31.6µM*,-6.9%,-0.8%
Cc1c(Cl)cccc1N1C(=O)c2ccccc2C1=O,0.0%,-13.0%,-0.3%
CC(C)[C@H]1C(=O)C(C(N)=O)=C(O)[C@]2(O)C(=O)C3=C(O)c4c(O)ccc(N(C)C)c4C[C@H]3C[C@@H]12,1.6%,3.1%,1.5%
O=c1oc2c3c4c(cc2cc1-c1nc2ccccc2[nH]1)CCCN4CCC3,0.9%,12.9%,0.794µM*
CCN(CC)c1ccc2c(Cl)c(Br)c(=O)oc2c1,10µM*,?,.
C=C1C(=O)O[C@H]2C[C@@]3(C)CCCC(=C)[C@@H]3C[C@H]12,0.0%[9.22 µM],-2.6%,.
C/C(=C\CNc1ncnc2c1ncn2[C@@H]1O[C@@H](CO)[C@@H](O)[C@H]1O)CO,-2.3%[9.22 µM],7.7%,.
O=C(Oc1cccc2cccnc12)c1ccc(Br)o1,5.01µM*,-2.5%,.
Cc1cc(C)cc(-n2c3nc4ccccc4nc3c3c(=O)n(Cc4ccco4)cnc32)c1,12.6µM*,.,.
N[C@H](CS(=O)O)C(=O)O,-0.5%,1.3%,1.6%
CNc1ncnc(Sc2nc(N)nc3nc[nH]c23)c1[N+](=O)[O-],3.4%[9.22 µM],-3.5%[9.17 µM],?
Cc1ccc(C(=O)CSC2=C(C#N)C(c3ccco3)C3=C(CC(C)(C)CC3=O)N2)cc1 (configuration not stated),5.7%,4.4%,1.0%
CCOC(=O)c1c(C)[nH]c(C)c1-c1ccccc1OC,0.0%,-4.1%,2.0%[0.369 µM]
CN1CCCN(C(=O)Cc2c(Cl)cccc2Cl)c2nc3ccccc3nc21,3.7%,-4.7%,10µM*
C[C@H]1[C@H](C)CC[C@@]2(C(=O)O)CC[C@]3(C)C(=CC[C@H]4[C@@]5(C)C[C@@H](O)[C@H](O)[C@@](C)(CO)[C@@H]5CC[C@@]43C)[C@@H]12,-4.5%[9.22 µM],1.3%,.
CCOC(=O)c1c2c(n3ccccc13)C(=O)c1ccccc1C2=O,6.9%[9.22 µM],-9.0%[9.17 µM],3.16µM*
COC(=O)[C@@H]1C[C@H]1[C@@H](NC(=O)OCc1ccccc1)c1ccccc1,.,.,1.5%
COc1ccc(C2C(C#N)=C(N)SC(N)=C2C#N)cc1OC,7.7%[20.6 µM],.,.
O=C1[C@@H]2[C@@H]3C=C[C@H]([C@@H]2C(=O)N1CN1CCSCC1)[C@@H]1[C@@H]2C(=O)N(CN4CCSCC4)C(=O)[C@@H]2[C@H]31,4.4%[9.22 µM],-0.9%[9.17 µM],0.6%[9.22 µM]
C[C@@H](C(=O)O)c1ccc(C[C@@H]2CCCC2=O)cc1,-1.1%,1.4%,-0.7%

# Compound activity deposited in PubChem by National Center for Advancing Translational Sciences (NCATS).
